Measured values reported in the supplement of paper PMC10849652.
Targets with a hit are over-represented here; the source holds about 8,800 in all. About 0.5% of all pairs of compound and target were hits. A number with no mark means an inactive call.

Columns and labels:
Experiment in all cases: log2 fold change, soluble protein after heating vs DMSO (PISA); higher = thermal stabilisation; K562 lysate, 10 uM; active = over 0.2 and 3.5 SD of the protein, either way, in both replicates (recomputed)
alvocidib = compound: CN1CC[C@H](c2c(O)cc(O)c3c(=O)cc(-c4ccccc4Cl)oc23)[C@H](O)C1 [alvocidib]
Outline: (§1)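 Pellets of K562 cells were dounce-homogenised in PBS pH 7.4 with 1 mM MgCl2, and the crude extract was held at 1 mg/mL protein for a 30 min treatment with 10 μM compound. Aliquots were heated for 3 min over 48°C-58°C and pooled before NP-40 was added to 0.5% at 4°C. The supernatant from 21,000xg for 90 min was quantified by TMTpro 16plex LC-MS/MS with channel sums equalised. Values are reported from duplicates as log-two fold change in thermal stability relative to solvent controls.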

Tubastatin A = compound: CN1CCc2c(c3ccccc3n2Cc2ccc(C(=O)NO)cc2)C1 [Tubastatin A]
Outline: as §1

[1] = compound: CNC(=O)C1=CC=CC=C1NC2=NC(=NC=C2Cl)NC3=C(C=C(C=C3)N4CCOCC4)OC
Outline: as §1

defactinib = compound: CNC(=O)c1ccc(Nc2ncc(C(F)(F)F)c(NCc3nccnc3N(C)S(C)(=O)=O)n2)cc1 [defactinib]
Outline: as §1

[2] = compound: CNc1nc(-c2ccc3c(N)n[nH]c3c2)cc(N2C[C@@H](C(=O)NC3CCCCC3)CC[C@H]2C)n1
Outline: as §1

encorafenib = compound: COC(=O)N[C@@H](C)CNc1nccc(-c2cn(C(C)C)nc2-c2cc(Cl)cc(NS(C)(=O)=O)c2F)n1 [encorafenib]
Outline: as §1

[3] = compound: COC(=O)[C@H](CCSC)NC(=O)C1=C(C=C(C=C1)NC[C@H](CS)N)C2=CC=CC=C2
Outline: as §1

alisertib = compound: COc1cc(Nc2ncc3c(n2)-c2ccc(Cl)cc2C(c2c(F)cccc2OC)=NC3)ccc1C(=O)O [alisertib]
Outline: as §1

[4] = compound: COc1cc2nc(-c3cc(F)ccc3O)nc(N[C@@H]3CNC[C@H]3C(C)(C)O)c2cc1OC
Outline: as §1

gefitinib = compound: COc1cc2ncnc(Nc3ccc(F)c(Cl)c3)c2cc1OCCCN1CCOCC1 [gefitinib]
Outline: as §1

UniProt Q9UPW6, sequence (Q9UPW6 whole entry, looked up): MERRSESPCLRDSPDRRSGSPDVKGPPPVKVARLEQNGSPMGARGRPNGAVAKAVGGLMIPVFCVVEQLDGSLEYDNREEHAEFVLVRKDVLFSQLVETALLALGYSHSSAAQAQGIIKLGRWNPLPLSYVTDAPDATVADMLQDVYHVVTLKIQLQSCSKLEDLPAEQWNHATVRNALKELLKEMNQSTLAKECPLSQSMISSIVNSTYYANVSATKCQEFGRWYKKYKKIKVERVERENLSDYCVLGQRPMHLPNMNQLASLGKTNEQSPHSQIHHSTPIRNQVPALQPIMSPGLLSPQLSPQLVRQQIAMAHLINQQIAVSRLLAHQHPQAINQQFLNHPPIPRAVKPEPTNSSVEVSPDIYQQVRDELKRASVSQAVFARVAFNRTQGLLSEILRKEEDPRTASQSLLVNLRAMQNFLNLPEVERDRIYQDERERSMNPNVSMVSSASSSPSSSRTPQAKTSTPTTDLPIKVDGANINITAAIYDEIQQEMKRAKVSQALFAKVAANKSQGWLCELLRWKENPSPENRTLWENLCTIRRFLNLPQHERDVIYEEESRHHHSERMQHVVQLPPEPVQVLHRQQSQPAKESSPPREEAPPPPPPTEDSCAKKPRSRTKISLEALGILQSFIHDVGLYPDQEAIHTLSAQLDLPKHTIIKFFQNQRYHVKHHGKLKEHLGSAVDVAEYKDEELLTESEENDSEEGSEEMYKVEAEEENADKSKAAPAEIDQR
UniProt Q92930, sequence (Q92930 whole entry, looked up): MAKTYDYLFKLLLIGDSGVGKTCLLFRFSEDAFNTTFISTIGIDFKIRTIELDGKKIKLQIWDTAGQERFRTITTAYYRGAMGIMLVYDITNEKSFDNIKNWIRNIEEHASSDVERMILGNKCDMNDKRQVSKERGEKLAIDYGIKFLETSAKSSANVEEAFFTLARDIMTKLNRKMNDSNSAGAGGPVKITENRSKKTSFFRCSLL
UniProt Q15283, sequence (Q15283 whole entry, looked up): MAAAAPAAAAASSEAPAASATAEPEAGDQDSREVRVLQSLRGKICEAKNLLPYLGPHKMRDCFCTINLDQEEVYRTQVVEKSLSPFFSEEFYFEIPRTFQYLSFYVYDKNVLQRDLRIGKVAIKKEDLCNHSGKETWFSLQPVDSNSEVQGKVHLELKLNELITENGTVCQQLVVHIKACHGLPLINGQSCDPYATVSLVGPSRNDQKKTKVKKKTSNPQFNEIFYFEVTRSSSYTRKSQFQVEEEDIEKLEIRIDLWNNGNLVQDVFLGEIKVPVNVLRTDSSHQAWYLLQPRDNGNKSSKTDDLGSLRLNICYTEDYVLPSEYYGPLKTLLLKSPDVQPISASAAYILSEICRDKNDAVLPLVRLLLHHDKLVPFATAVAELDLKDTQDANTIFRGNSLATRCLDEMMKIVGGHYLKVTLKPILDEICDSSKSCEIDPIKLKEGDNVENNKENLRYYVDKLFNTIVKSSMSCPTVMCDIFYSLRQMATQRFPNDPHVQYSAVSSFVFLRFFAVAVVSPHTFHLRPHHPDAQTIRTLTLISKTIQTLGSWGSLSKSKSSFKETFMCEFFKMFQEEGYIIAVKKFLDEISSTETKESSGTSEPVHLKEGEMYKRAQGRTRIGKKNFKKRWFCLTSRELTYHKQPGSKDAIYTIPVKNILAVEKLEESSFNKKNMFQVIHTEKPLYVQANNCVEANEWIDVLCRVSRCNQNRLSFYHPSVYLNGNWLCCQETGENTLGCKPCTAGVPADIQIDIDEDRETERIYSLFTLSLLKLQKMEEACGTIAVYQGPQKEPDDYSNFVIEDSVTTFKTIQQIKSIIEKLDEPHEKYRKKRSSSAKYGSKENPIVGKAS
UniProt Q9P0P0, sequence (Q9P0P0 whole entry, looked up): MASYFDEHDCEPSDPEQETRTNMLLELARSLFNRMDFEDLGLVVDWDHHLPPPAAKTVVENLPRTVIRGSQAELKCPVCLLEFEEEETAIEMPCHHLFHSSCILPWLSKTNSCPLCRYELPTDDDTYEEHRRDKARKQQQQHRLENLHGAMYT
UniProt P54136, sequence (P54136 whole entry, looked up): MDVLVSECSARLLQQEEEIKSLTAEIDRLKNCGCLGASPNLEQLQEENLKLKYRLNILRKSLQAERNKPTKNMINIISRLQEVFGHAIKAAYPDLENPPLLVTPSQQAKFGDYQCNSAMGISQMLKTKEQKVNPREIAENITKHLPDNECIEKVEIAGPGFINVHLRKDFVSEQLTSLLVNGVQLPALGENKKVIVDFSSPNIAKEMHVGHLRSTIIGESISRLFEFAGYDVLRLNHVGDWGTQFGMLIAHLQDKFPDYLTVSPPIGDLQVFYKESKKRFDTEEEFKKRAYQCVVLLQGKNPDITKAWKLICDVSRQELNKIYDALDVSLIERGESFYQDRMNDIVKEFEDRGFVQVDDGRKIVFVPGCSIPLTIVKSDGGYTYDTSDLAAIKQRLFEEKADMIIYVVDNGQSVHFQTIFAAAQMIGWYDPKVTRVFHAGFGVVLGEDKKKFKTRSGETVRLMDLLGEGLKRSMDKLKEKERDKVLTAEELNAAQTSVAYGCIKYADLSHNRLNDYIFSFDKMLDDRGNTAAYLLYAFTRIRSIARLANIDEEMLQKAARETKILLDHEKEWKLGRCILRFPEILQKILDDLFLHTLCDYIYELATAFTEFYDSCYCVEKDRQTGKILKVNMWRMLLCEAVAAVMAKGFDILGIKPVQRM
UniProt Q8NBX0, sequence (Q8NBX0 whole entry, looked up): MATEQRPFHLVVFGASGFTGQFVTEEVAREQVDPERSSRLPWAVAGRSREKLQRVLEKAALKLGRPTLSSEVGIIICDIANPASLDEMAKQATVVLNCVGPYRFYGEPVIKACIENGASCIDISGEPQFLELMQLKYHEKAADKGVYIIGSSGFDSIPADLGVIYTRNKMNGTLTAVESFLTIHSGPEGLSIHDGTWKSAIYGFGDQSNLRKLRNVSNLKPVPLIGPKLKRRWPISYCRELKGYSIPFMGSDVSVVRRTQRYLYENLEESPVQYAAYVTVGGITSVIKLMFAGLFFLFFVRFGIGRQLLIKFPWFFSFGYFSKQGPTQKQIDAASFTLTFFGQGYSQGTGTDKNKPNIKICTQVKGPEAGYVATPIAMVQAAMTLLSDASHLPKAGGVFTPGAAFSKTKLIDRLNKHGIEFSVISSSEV
UniProt O75582, sequence (O75582 whole entry, looked up): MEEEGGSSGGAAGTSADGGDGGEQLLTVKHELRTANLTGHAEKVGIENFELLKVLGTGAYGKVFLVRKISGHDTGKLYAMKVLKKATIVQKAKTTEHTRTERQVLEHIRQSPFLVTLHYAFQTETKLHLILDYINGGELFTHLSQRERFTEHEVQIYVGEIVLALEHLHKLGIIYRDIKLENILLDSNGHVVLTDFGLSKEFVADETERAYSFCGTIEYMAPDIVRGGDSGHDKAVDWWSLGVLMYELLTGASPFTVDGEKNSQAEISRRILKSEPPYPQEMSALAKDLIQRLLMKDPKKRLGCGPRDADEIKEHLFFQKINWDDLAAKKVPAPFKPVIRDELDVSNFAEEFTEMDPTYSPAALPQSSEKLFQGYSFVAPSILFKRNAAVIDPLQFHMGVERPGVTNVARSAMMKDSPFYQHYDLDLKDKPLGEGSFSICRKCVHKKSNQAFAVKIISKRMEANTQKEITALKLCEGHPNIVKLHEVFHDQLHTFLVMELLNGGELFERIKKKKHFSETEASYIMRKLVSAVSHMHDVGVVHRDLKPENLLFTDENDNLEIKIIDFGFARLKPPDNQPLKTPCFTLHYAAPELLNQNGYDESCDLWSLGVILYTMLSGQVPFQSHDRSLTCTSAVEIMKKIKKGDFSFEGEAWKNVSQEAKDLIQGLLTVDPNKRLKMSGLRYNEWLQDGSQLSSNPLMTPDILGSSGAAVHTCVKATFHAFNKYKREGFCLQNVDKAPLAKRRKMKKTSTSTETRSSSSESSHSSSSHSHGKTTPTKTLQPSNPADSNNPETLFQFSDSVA
UniProt Q6PCD5, sequence (Q6PCD5 whole entry, looked up): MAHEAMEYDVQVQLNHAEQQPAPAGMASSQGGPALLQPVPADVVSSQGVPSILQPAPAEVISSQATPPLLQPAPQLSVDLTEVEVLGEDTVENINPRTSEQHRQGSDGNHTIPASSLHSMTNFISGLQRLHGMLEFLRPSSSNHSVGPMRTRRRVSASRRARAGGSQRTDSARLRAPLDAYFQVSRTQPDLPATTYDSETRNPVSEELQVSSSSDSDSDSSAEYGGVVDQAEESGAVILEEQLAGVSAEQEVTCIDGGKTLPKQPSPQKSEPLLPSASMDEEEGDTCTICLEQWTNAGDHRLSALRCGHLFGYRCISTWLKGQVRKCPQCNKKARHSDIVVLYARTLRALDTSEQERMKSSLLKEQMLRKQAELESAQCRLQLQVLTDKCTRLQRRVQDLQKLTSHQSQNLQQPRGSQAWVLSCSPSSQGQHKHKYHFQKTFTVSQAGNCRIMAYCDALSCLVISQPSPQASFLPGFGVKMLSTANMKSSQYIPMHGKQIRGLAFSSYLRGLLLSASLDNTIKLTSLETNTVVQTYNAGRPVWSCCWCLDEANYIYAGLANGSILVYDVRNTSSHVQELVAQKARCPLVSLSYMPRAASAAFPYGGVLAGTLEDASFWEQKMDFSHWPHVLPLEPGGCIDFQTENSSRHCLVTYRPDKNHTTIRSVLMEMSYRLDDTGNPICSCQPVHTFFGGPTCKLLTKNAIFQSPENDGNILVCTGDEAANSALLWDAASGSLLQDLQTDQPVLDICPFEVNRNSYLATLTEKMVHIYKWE
UniProt P35249, sequence (P35249 whole entry, looked up): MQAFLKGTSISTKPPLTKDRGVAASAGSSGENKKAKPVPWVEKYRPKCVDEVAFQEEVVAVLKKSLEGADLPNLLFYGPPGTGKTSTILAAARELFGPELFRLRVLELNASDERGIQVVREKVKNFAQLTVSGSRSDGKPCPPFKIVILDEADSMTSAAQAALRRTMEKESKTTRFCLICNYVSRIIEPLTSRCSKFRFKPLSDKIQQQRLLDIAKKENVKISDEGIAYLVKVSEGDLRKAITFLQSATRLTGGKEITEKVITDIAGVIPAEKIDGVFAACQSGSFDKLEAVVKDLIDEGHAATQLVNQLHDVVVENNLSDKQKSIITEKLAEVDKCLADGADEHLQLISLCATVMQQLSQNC

Target | log2 fold change (alvocidib) | log2 fold change (Tubastatin A) | log2 fold change [1] | log2 fold change (defactinib) | log2 fold change [2] | log2 fold change (encorafenib) | log2 fold change [3] | log2 fold change (alisertib) | log2 fold change [4] | log2 fold change (gefitinib)
RARS (UniProt P54136) | 0.032 | -0.1 | -0.006 | 0.024 | -0.035 | -0.001 | 0.128 | 0.026 | -0.009 | -0.023
RASA2 (UniProt Q15283) | 0 | -0.078 | 0.019 | 0.053 | -0.064 | -0.059 | 0.113 | -0.003 | -0.008 | -0.003
RPS6KA5 (UniProt O75582) | 0.193 | -0.239 | 0.009 | 0.019 | 0.072 | 0.054 | -0.005 | 0.041 | 0.104 | 0.11
RAB1B (UniProt Q9H0U4) | -0.146 | 0.007 | -0.016 | -0.037 | 0.01 | 0.065 | -0.058 | 0.047 | 0.003 | 0.064
RNF181 (UniProt Q9P0P0) | 0 | 0.021 | 0.037 | 0.044 | -0.008 | 0.029 | -0.201 | -0.011 | -0.004 | -0.083
SCCPDH (UniProt Q8NBX0) | -0.051 | 0.044 | 0.05 | 0.028 | 0.333 | -0.076 | 0.129 | -0.011 | 0.005 | -0.063
SEC16A isoform 5 (UniProt O15027) | -0.005 | -0.09 | 0.011 | -0.014 | -0.002 | 0.011 | 0.01 | -0.001 | 0.013 | 0.014
RBM5 (UniProt P52756) | -0.226 | -0.059 | 0.021 | 0.01 | 0.028 | 0.044 | 0.134 | -0.035 | 0.182 | 0.18
SERINC3 (UniProt Q13530) | -0.074 | -0.008 | 0.057 | -0.091 | 0.065 | 0.023 | -0.109 | -0.047 | 0.055 | 0.014
RHAG (UniProt Q02094) | -0.133 | 0.031 | 0.043 | -0.043 | 0.037 | 0.016 | 0.02 | -0.004 | 0.046 | -0.051
RNPS1 (UniProt Q15287) | -0.043 | 0.102 | 0.02 | -0.009 | 0.029 | 0.069 | 0.01 | 0.02 | 0.01 | 0.006
SDHC (UniProt Q99643) | -0.114 | -0.056 | 0.047 | 0.146 | 0.097 | 0.034 | 0.055 | 0.018 | -0.007 | 0.011
RAPGEF4 (UniProt Q8WZA2) | -0.367 | 0.156 | 0.061 | -0.023 | 0.433 | 0.018 | 0.147 |  | 0.196 | 
SCO1 (UniProt O75880) | 0.002 | -0.031 | -0.051 | -0.004 | 0.053 | -0.004 | -0.57 (active) | -0.096 | 0.014 | -0.015
RBM42 (UniProt Q9BTD8) | -0.036 | -0.022 | 0.08 | 0.058 | 0.077 | 0.098 | -0.28 (active) | 0.043 | -0.062 | -0.066
SEC61G (UniProt P60059) | -0.107 | 0.063 | 0.09 | 0.045 | 0.137 | -0.02 | 0.067 | 0.053 | 0.009 | 0.036
RFWD3 (UniProt Q6PCD5) | -0.057 | 0.065 | 0.051 | 0.082 | -0.057 | 0.1 | -0.052 | 0.114 |  | -0.057
RFC5 (UniProt P40937) | 0.004 | -0.203 | 0.003 | 0.008 | -0.004 | 0.051 | 0.148 | -0.006 | -0.003 | 0
RBM23 isoform 2 (UniProt Q86U06) | -0.056 | -0.084 | 0.133 | -0.037 | 0.181 | 0.335 | -0.003 | 0.11 | 0.137 | 0.057
RNF40 (UniProt O75150) | -0.003 | -0.102 | 0.023 | 0.022 | -0.006 | 0.015 | 0.079 | -0.002 | 0 | 0.013
RFC4 (UniProt P35249) | -0.018 | -0.119 | 0.018 | 0.009 | -0.043 | 0.018 | 0.088 | 0.022 | 0.003 | -0.006
RPS6KA1 (UniProt Q15418) | 0.447 (active) | -0.194 | 0.758 (active) | 0.236 | -0.007 | -0.121 | -0.002 | 0.012 | 0.165 | -0.007
RETSAT (UniProt Q6NUM9) | -0.114 | 0.179 | -0.071 | -0.045 | 0.402 | 0.079 | 0.025 |  | -0.059 | 
SATB2 (UniProt Q9UPW6) | 0.047 | -0.096 | -0.019 | -0.022 | -0.031 | 0.053 | -0.022 | 0.024 | -0.008 | 0.01
RPL28 (UniProt P46779) | 0.03 | 0.006 | -0.009 | -0.018 | 0.036 | 0.012 | -0.014 | 0.011 | -0.005 | -0.058
RECQL4 (UniProt O94761) | 0.042 | -0.045 | 0.104 | 0.049 | -0.02 | 0.023 | 0.056 | 0.028 |  | 0.065
RAB8B (UniProt Q92930) | 0.037 | 0.034 | -0.011 | -0.016 | -0.026 | -0.002 | -0.045 | 0.016 | 0.015 | 0.115
RNASEL (UniProt Q05823) | 0.054 | -0.094 | -0.034 | -0.02 | 0.012 | 0.029 | 0.144 | -0.074 | -0.035 | 0.061
